# Unmarked numbers belong to inactive results. Results filed as inconclusive are left out. A call without a number means that no potency is given here. Active and inactive are the calls of the source. Unless noted, the call rests on the fitted dose curve; in most records, active means well fitted curve in the direction sought with a large enough effect in the repeat runs; inconclusive means weak or mixed curves; inactive means no such curve, though single readings can be large; an effect the other way counts as inactive or inconclusive.
# Key:
# [1] = A CellTox Green Cytotoxicity Assay to monitor cytotoxicity in HepG2 cells - 8 hour (AID 1224890); further: nearly all actives have a fitted effect of over 45% in size; further: potency means the concentration at half of the fitted maximal effect
# Method in brief: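 Fluorescent DNA-binding dye, 600 HepG2 cells/well, 5 h preincubation then compound in DMSO; same plates read at 0–40 h, 37 C.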
# [2] = qHTS assay to identify small molecule antagonists of the estrogen receptor alpha (ER-alpha) signaling pathway using the BG1 cell line in the presence of 0.1 nM 17-beta-estradiol - cell viability counter screen (AID 1259241); further: nearly all actives have a fitted effect of over 40% in size
# Method in brief: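 Live-cell protease activity (CellTiter-Fluor fluorescence, 30 min) was read in the same wells after VM7Luc4E2 cells had been exposed to compounds with 0.1 nM 17beta-estradiol for 22 hr at 37C.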
# [3] = qHTS assay to identify small molecule antagonists of the androgen receptor (AR) signaling pathway using the MDA cell line in the presence of 0.5 nM R1881 - cell viability counter screen (AID 1259242); further: nearly all actives have a fitted effect of over 45% in size
# Method in brief: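 Human breast carcinoma MDA-kb2 cells, cultured without CO2, receive compounds alongside 0.5 nM (final) R1881 agonist. After 16 hr at 37C, viability is taken as live-cell protease signal.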
# [4] = target: Estrogen receptor (Homo sapiens) (UniProt P03372); assay: qHTS assay to identify small molecule antagonists of the estrogen receptor alpha (ER-alpha) signaling pathway using the BG1 cell line in the presence of 0.1 nM 17-beta-estradiol (AID 1259244); further: nearly all actives have a fitted effect of over 50% in size
# Method in brief: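 Seeding of stripped-serum-adapted VM7Luc4E2 cells, 24 h attachment, compound transfer, then 0.1 nM final 17beta-estradiol; after 22 h incubation, ONE-Glo reagent and luminescence reading.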
# [5] = qHTS assay to identify small molecule HDAC inhibitors (AID 1259364); further: potency means the concentration at half of the fitted maximal effect;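 further: wild-type HCT-116 cells with endogenous class I/II HDAC activity; nearly all actives have a fitted effect of over 45% in size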
# Method in brief: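 After a 2 hr compound incubation (37C, 5% CO2), HCT-116 cells seeded at 1,500/well the day before received HDAC-Glo reagent; signal read as luminescence after 30 min at room temperature.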
# [6] = qHTS assay to identify small molecule HDAC inhibitors - cell viability counter screen (AID 1259365); further: series mostly up to about 92 µM; nearly all actives have a fitted effect of over 50% in size
# Method in brief: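 HCT-116 (wild type), 1,500 cells/well, overnight 37C/5% CO2; compound in DMSO 2hr; CellTiter-Glo 30min RT; luminescence read.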
# [7] = qHTS assay to identify small molecule agonists of the sonic hedgehog signaling (Shh) pathway - cell viability counter screen (AID 1259366); further: nearly all actives have a fitted effect of over 50% in size
# Method in brief: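 CellTiter-Fluor fluorescence read-out, 1 hr at 37C, added after 23hr compound exposure. Cells: 3T3 Gli1-Luc, an NIH/3T3 clone with stably integrated Gli1-Luc reporter, plated 4hr before compound.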
# [8] = qHTS assay to identify small molecule antagonists of the sonic hedgehog signaling (Shh) pathway - cell viability counter screen (AID 1259367); further: nearly all actives have a fitted effect of over 55% in size
# Method in brief: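 Tox21 library chemicals were tested on a Gli1-Luc NIH/3T3 clone (2,000 cells/well) stimulated by conditioned medium; viability was quantified as fluorescence from CellTiter-Fluor reagent added at 23 hr.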
# [9] = qHTS assay to identify small molecule agonists of the sonic hedgehog signaling (Shh) pathway (AID 1259368; calls by dose curve;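 further: NIH/3T3-derived 3T3Gli1-Luc cells carrying a stable Gli1-driven firefly luciferase reporter; series mostly up to about 92 µM; nearly all actives have a fitted effect of over 15% in size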)
# Method in brief: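 Stable NIH/3T3 Gli1-Luc reporter clone; 24 hr cpd exposure after a 4 hr settling period; luminescence endpoint.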
# [10] = qHTS assay to identify small molecule antagonists of the sonic hedgehog signaling (Shh) pathway (AID 1259369; calls by dose curve; further: nearly all actives have a fitted effect of over 45% in size; further: potency means the concentration at half of the fitted maximal effect)
# Method in brief: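 Gli1 transcriptional reporter (firefly Luc) in NIH/3T3 background, conditioned-medium activated. 24hr exposure, luminescence endpoint.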
# [11] = target: Estrogen receptor beta (Homo sapiens) (UniProt Q92731); assay: qHTS assay to identify small molecule agonists of the estrogen receptor beta (ER-beta) signaling pathway (AID 1259377; active means well fitted activation curve with a large enough effect in the signal ratio in the repeat runs, not every such curve was filed as active; the % refers to the signal ratio)
# Method in brief: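 Beta-lactamase reporter readout: fluorescence of LiveBLAzer B/G FRET substrate after 2 h at room temperature, following 16 h compound treatment of ER-beta-UAS-bla HEK293T cells at 37C in 2% charcoal-stripped FBS medium.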
# [12] = target: Estrogen receptor beta (Homo sapiens) (UniProt Q92731); assay: qHTS assay to identify small molecule antagonists of the estrogen receptor beta (ER-beta) signaling pathway (AID 1259378; active means well fitted inhibition curve with a large enough effect in the signal ratio in the repeat runs, not every such curve was filed as active; the % refers to the signal ratio)
# Method in brief: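 ER-beta-UAS-bla HEK293T cells in 2% charcoal-stripped FBS medium treated with compound plus 1nM final 17-beta-estradiol for 16 hr at 37C. Beta-lactamase reporter read by FRET substrate fluorescence after 2 hours at room temperature.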
# [13] = qHTS assay to identify small molecule agonists of the androgen receptor (AR) signaling pathway in the presence of an antagonist - cell viability counter screen (AID 1259379);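 further: MDA-kb2 human breast cancer cells carrying an MMTV luciferase reporter; series mostly up to about 92 µM; nearly all actives have a fitted effect of over 25% in size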
# Method in brief: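 Counter screen for cell viability run in parallel with the AR agonist-mode luciferase assay. MDA-kb2 cells were co-treated with nilutamide (3.0uM final) and compounds, then incubated 16 hr at 37C, and CellTiter-Fluor fluorescence was measured.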
# [14] = qHTS assay to identify small molecule agonists of the estrogen receptor beta (ER-beta) signaling pathway - cell viability counter screen (AID 1259380); further: nearly all actives have a fitted effect of over 30% in size
# Method in brief: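 In this qHTS counter screen, HEK293T cells carrying an ER-beta/UAS beta-lactamase reporter, grown in 2% charcoal-stripped FBS, received compound for 16 hr; ATP-based CellTiter-Glo luminescence was then read after 30 min at room temperature.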
# [15] = qHTS assay to identify small molecule antagonists of the estrogen receptor beta (ER-beta) signaling pathway - cell viability counter screen (AID 1259382); further: series mostly up to about 92 µM; nearly all actives have a fitted effect of over 55% in size
# Method in brief: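 HEK293T ER-beta-UAS-bla, 2% charcoal-stripped FBS; compounds + 1nM E2 16 hr 37C; CellTiter-Glo luminescence, 30 min RT.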
# [16] = target: Estrogen receptor (Homo sapiens) (UniProt P03372); assay: qHTS assay to identify small molecule agonists of the estrogen receptor alpha (ER-alpha) signaling pathway in the presence of an antagonist (AID 1259383; calls by dose curve; further: nearly all actives have a fitted effect of over 15% in size; further: potency means the concentration at half of the fitted maximal effect; on activation: top concentration of the series differs between compounds)
# Method in brief: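 ER-alpha agonism measured under antagonist challenge: 10.0nM ICI-182,780 (final) plus compound, 15 concentrations, 22hr, VM7Luc4E2 ERE-luciferase cells. Read by luminescence.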
# [17] = qHTS assay to identify small molecule agonists or antagonists of the thyroid stimulating hormone receptor (TSHR) signaling pathway - wild type cell line counter screen (AID 1259384; calls by dose curve)
# Method in brief: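 Wild-type Hek293 cells, 800/well, 18 h at 37C, then compound with Ro20-1724 for 30 min RT. cAMP by HTRF (cAMP-d2/anti-cAMP cryptate), 1 h RT, fluorescence read. 15 concentrations, triplicates.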
# [18] = qHTS assay to identify small molecule phospholipidosis (PLD) inducers (AID 1259344; active means well fitted curve in the direction sought with a large enough effect; an effect the other way counts as inactive or inconclusive)
# Method in brief: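 Image-based: LipidTOX Red pit count/intensity per well and per cell; HepG2, 24 h compound at 37 C, PFA fixation, Hoechst counterstain.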
# Chain of Estrogen receptor (Homo sapiens) (P03372 whole entry, looked up): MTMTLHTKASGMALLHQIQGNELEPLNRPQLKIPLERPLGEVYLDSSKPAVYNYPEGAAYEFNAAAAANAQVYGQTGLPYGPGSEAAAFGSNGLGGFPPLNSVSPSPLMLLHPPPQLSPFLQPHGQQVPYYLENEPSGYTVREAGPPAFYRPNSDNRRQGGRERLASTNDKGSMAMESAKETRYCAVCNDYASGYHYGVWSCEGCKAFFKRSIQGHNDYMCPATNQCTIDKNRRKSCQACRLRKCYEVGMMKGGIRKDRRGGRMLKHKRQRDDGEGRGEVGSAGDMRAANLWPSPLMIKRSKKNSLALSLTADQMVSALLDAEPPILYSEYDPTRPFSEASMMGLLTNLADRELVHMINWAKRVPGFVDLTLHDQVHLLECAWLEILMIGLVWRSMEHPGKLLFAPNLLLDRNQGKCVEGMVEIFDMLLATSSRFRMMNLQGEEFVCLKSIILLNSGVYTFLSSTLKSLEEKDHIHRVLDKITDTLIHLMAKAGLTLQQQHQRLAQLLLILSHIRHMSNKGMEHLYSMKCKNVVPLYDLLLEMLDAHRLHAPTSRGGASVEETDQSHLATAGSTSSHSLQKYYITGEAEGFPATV
# Chain of Estrogen receptor beta (Homo sapiens) (Q92731 whole entry, looked up): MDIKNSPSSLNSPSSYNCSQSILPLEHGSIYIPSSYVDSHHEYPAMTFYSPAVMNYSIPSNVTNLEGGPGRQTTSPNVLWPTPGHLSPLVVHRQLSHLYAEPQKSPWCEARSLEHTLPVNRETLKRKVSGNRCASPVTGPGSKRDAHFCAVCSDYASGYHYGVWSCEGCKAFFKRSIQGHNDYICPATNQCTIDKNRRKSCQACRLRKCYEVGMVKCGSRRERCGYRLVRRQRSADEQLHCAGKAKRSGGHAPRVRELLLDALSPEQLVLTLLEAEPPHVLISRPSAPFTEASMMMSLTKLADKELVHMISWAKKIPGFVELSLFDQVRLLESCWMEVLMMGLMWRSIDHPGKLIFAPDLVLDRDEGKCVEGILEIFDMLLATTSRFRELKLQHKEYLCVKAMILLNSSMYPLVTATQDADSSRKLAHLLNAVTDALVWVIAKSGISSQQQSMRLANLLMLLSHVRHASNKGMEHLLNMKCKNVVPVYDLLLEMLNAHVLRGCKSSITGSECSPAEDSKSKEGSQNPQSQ
Structure (SMILES),Potency [1],Potency [2],Potency [3],Potency [4],Potency [5],Potency [6],Potency [7],Potency [8],Potency [9],Potency [10],Potency [11],Potency [12],Potency [13],Potency [14],Potency [15],Potency [16],Potency [17],Potency [18],PLD induction [18]
CC(C)C(=O)OCCOc1ccccc1,inactive,inactive,inactive,inactive,inactive,inactive,inactive,inactive,inactive,inactive,inactive,inactive,inactive,inactive,inactive,inactive,inactive,–,–
C=C(C)C(=O)OCCC(F)(F)C(F)(F)C(F)(F)C(F)(F)C(F)(F)C(F)(F)F,inactive,inactive,inactive,inactive,inactive,inactive,inactive,inactive,inactive,inactive,inactive,inactive,inactive,inactive,inactive,inactive,inactive,–,–
O=C(O)c1cccc(Oc2ccccc2)c1,inactive,inactive,inactive,inactive,inactive,inactive,inactive,inactive,inactive,inactive,–,–,inactive,inactive,inactive,inactive,inactive,–,–
CC(C)c1ccc(C#N)cc1,inactive,inactive,inactive,inactive,inactive,inactive,inactive,inactive,inactive,inactive,inactive,inactive,inactive,inactive,–,inactive,inactive,–,–
COC(OC)OC,inactive,inactive,inactive,inactive,inactive,inactive,inactive,inactive,inactive,inactive,inactive,inactive,inactive,inactive,inactive,inactive,inactive,–,–
O=CNNC=O,inactive,inactive,inactive,inactive,inactive,inactive,inactive,inactive,inactive,inactive,inactive,inactive,inactive,inactive,inactive,inactive,inactive,–,–
COc1ccc(-n2nc(C(F)F)cc2-c2ccc(S(C)=O)cc2)cc1 (centres undefined),inactive,inactive,inactive,inactive,inactive,inactive,inactive,inactive,inactive,1.09 µM (active),–,–,inactive,inactive,inactive,inactive,inactive,–,–
CCC(CO)(CO)[N+](=O)[O-],inactive,inactive,inactive,inactive,inactive,inactive,inactive,inactive,inactive,inactive,–,–,inactive,inactive,inactive,inactive,inactive,–,–
CC(CO)(CO)C(=O)O,inactive,inactive,inactive,inactive,inactive,inactive,inactive,inactive,inactive,inactive,–,inactive,inactive,inactive,inactive,inactive,–,–,–
CCCc1nc2c(C)cc(-c3nc4ccccc4n3C)cc2n1Cc1ccc(-c2ccccc2C(=O)O)cc1,inactive,inactive,inactive,inactive,inactive,inactive,–,–,inactive,inactive,–,–,inactive,–,inactive,inactive,inactive,inactive,–
COc1cc(NS(=O)(=O)c2ccc(N)cc2)nc(C)n1,inactive,inactive,inactive,inactive,inactive,inactive,–,–,inactive,inactive,–,–,inactive,inactive,inactive,inactive,inactive,–,-3.88% [at 7.66 µM]
O=c1[nH]c2cc(C(F)(F)F)c(N3CCOCC3)cc2n(CP(=O)(O)O)c1=O,inactive,inactive,inactive,inactive,inactive,inactive,–,inactive,inactive,inactive,–,–,inactive,inactive,inactive,inactive,–,inactive,–
CCCCCCCCCCCCCCCC(=O)OCC,inactive,inactive,inactive,inactive,inactive,inactive,inactive,inactive,inactive,inactive,–,–,inactive,inactive,inactive,inactive,inactive,–,–
CC(=O)N[C@@H](Cc1ccc(O)cc1)C(=O)O,inactive,inactive,inactive,–,inactive,inactive,inactive,inactive,inactive,inactive,inactive,inactive,inactive,inactive,inactive,–,inactive,inactive,–
O=C(O)CN1C(=O)c2cccc3cccc(c23)C1=O,inactive,inactive,inactive,–,inactive,inactive,inactive,inactive,inactive,inactive,–,–,inactive,inactive,inactive,–,inactive,inactive,–
Cc1ccc2nc(N)[nH]c(=O)c2c1Sc1ccncc1,inactive,inactive,inactive,–,inactive,inactive,inactive,inactive,inactive,–,inactive,–,inactive,–,inactive,–,–,inactive,–
CC1=C2[C@@H]([C@H](C)CC[C@H]2/C=C(\C)C(=O)O)[C@H](O)C1,inactive,inactive,inactive,inactive,inactive,inactive,inactive,–,inactive,–,inactive,inactive,inactive,inactive,–,inactive,inactive,–,–
CC(C)c1ccc(C(=O)N=C(N)N)cc1S(C)(=O)=O,inactive,inactive,inactive,inactive,inactive,inactive,inactive,inactive,inactive,inactive,–,–,inactive,inactive,–,inactive,inactive,–,–
CCCCCCCC/C=C\CCCCCCCC(=O)OCCO,inactive,inactive,inactive,inactive,inactive,inactive,inactive,inactive,inactive,36.2 µM (active),–,–,inactive,–,–,inactive,inactive,–,–
CCO[Si](C)(CCCOCC1CO1)OCC (centres undefined),inactive,inactive,inactive,inactive,inactive,inactive,inactive,inactive,inactive,–,inactive,–,inactive,inactive,inactive,inactive,inactive,–,–
OCC(CO)n1cnc(-c2ccc(F)cc2)c1-c1ccnc(Oc2ccccc2)n1,inactive,inactive,inactive,inactive,inactive,inactive,inactive,–,inactive,–,inactive,–,inactive,inactive,inactive,inactive,–,–,–
c1ccc(CNc2ncnc3c2ncn3C2CCCCO2)cc1 (centres undefined),inactive,inactive,inactive,inactive,–,inactive,inactive,inactive,–,inactive,–,–,inactive,inactive,inactive,7.7 µM (active),–,–,–
O=C(/C=C/c1ccc([N+](=O)[O-])cc1)c1ccccc1,inactive,inactive,inactive,inactive,8.65 µM (active),inactive,inactive,inactive,inactive,–,–,–,–,–,inactive,inactive,inactive,–,–
O=P(O)(O)Oc1ccccc1,inactive,inactive,inactive,inactive,inactive,inactive,inactive,inactive,inactive,–,–,–,inactive,inactive,inactive,inactive,inactive,–,–
CC[C@@H](CO)NCCN[C@@H](CC)CO,inactive,inactive,inactive,–,inactive,inactive,inactive,inactive,inactive,inactive,inactive,inactive,inactive,inactive,–,–,inactive,inactive,–
O=C(NS(=O)(=O)/C=C/c1ccccc1)c1ccc(F)cc1Cl,inactive,inactive,inactive,inactive,inactive,inactive,–,–,inactive,inactive,inactive,–,inactive,inactive,inactive,inactive,inactive,–,–
O=C(O)CCC(=O)OC[C@@H](NC(=O)C(Cl)Cl)[C@H](O)c1ccc([N+](=O)[O-])cc1,21.3 µM (active),inactive,inactive,–,inactive,inactive,inactive,inactive,inactive,inactive,–,inactive,inactive,inactive,inactive,–,–,inactive,–
CC(=O)OCC(=O)[C@@]1(OC(C)=O)[C@@H](C)C[C@H]2[C@@H]3C[C@H](F)C4=CC(=O)C=C[C@]4(C)[C@@]3(F)[C@@H](O)C[C@@]21C,inactive,inactive,inactive,–,inactive,inactive,inactive,inactive,inactive,–,–,–,inactive,–,inactive,–,inactive,inactive,–
